Screens deposited in PubChem by National Center for Advancing Translational Sciences (NCATS).
ClpP mod – qHTS Assay for Activators of ClpP; purified B. subtilis ClpP, FRET peptide cleavage, 20 min; Potency, µM (doses to about 57.5 µM), for the others: top-dose activity change, negative = active; 1.9% of 340,000 active; active = well fitted falling curve with a large enough effect; inconclusive = small, poorly fitted or top-dose-only effect; inactive = no such curve, though single readings can be large or run the other way; also: the source files actives as falling curves though it sought activators and does not explain the sign; nearly all actives have a fitted effect of over 65% in size
Target sequence (P80244 whole entry, looked up): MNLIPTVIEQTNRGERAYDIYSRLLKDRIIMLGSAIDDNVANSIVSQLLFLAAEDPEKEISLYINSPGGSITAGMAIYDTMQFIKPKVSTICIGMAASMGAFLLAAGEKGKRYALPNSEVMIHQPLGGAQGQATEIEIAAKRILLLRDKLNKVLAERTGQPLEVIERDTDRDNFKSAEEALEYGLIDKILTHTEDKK
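FRET quenching reversal measured ClpP activation: 10 microg/mL B. subtilis ClpP at pH 8 with the FRET-FV decapeptide, read at 430 nm after 320 nm excitation. The 20-min minus 0-min signal was scaled between DMSO/no-enzyme wells and ADEP (5.8 microM final).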
TDP1 inh – qHTS Assay for Inhibitors of Tyrosyl-DNA Phosphodiesterase (TDP1). 0.28% of 350,000 active. recombinant TDP1, AlphaScreen DNA substrate cleavage. Potency, µM (series often up to 130 µM), for the others: at the highest dose activity change, negative = inhibition, most hits filed as inhibitors. Tyrosyl-DNA phosphodiesterase 1 (Homo sapiens), Q9NUW8; also: % is scaled to controls: 0 for no effect and ±100 for the full control effect; nearly all actives have a fitted effect of over 40% in size
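Steps: enzyme plus compound, 15 min RT; add biotin/phosphotyrosine-FITC oligonucleotide (15 nM final), react 5 min; add donor/acceptor beads (10 ug/ml final), 10 min; read AlphaScreen. Tdp1 at 1 nM final.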
TDP1 cell noCPT – qHTS for Inhibitors of human tyrosyl-DNA phosphodiesterase 1 (TDP1): qHTS in cells in absence of CPT; DT40 Tdp1-/- hTDP1 cells, no CPT, ATP luminescence, 48 h; Potency, µM (series often up to 46.2 µM), without a hit: at the top dose activity change, negative = growth inhibition, usual class: inhibitors; 15% of 420,000 active; also: % is scaled to controls: 0 for no effect and ±100 for the full control effect; nearly all actives have a fitted effect of over 55% in size
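Chicken DT40 Tdp1-/- cells stably complemented with human TDP1 were seeded at 400 cells/well with DMSO in place of 20 nM camptothecin. After compound pinning, cells grew at least 48 hr at 37 °C; viability read by CellTiter-Glo luminescence.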
DT40 TDP1 CPT – qHTS for Inhibitors of human tyrosyl-DNA phosphodiesterase 1 (TDP1): qHTS in cells in presence of CPT. chicken DT40 Tdp1-/-;hTDP1 cells + 20 nM CPT, ATP luminescence, 48 h. Potency, µM (doses to about 46.2 µM), for the others: at the top dose activity change, negative = growth inhibition, usual class: inhibitors. 12% of 420,000 active. AID 686979, 2013; also: % is scaled to controls: 0 for no effect and ±100 for the full control effect; nearly all actives have a fitted effect of over 55% in size
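Chicken DT40 Tdp1-/- cells stably complemented with human TDP1 were seeded at 400 cells/well in medium containing 20 nM camptothecin, exposed to pin-transferred compounds, and grown at 37 °C for at least 48 hr. Viability was read as ATP luminescence.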
* marks the source's active call; other numbers are inactive results; ? = inconclusive; . = no result given; [ ] = another dose, or the depositor's remark. Hits are enriched below; roughly 17% of the tested compounds scored in any of these assays. Unless noted, calls follow the shape of the dose curve; as a rule, active = well fitted curve in the direction sought with a large enough effect; inconclusive = small, poorly fitted or top-dose-only effect, or another doubt; inactive = no such curve, though single readings can be large; an effect the other way counts as inactive or inconclusive. Potency is read from the fitted curve at half-maximal effect.

SMILES	ClpP mod	TDP1 inh	TDP1 cell noCPT	DT40 TDP1 CPT
CCCOc1ccc(N2C(=O)CC(NCCCN3CCC(C(N)=O)CC3)C2=O)cc1 (stereo not given)	0%	.	?	26µM*
N#CCCCS(=O)(=O)c1ccccc1	.	4%	.	.
COc1ccc(CC(=O)Nc2ccc(-c3noc(-c4ccc(Cl)cc4)n3)cc2)cc1	0%	5%	?	5.2µM*
CCc1ccc(CNC(=O)Cc2ccc(NC(=O)N3CCSc4ncccc43)cc2)cc1	-13%	8%	23µM*	26µM*
COc1ccc(OC)c(CCNC(=O)CCc2cn(C)c3ccccc23)c1	.	.	?	-28%
CC(=O)Nc1ccc(-c2ccc(NC(C)=O)cc2)cc1	.	-2%	15%	3%
CCN1C(=O)[C@H]2[C@@H](c3ccc(-c4ccc(F)cc4)cc3)N3CCCC[C@@]3(C(=O)OC)[C@H]2C1=O	-6%	-4%	?	?
Oc1ccccc1CC=NC1CCCCC1	1%	.	-25%	-9%
COc1cccc(CNC(=O)C2CCCN(c3nn4c(=O)cc(C)nc4s3)C2)c1 (stereo not given)	0%	-2%	-4%	3%
O=[N+]([O-])c1ccccc1S(=O)(=O)N1CCN(c2ccccc2)CC1	-1%	8%	-2%	-5%
N#CN=c1snc(-c2ccccc2Cl)n1-c1ccccc1Cl	-2%	.	?	?
O=C(CCC(=O)N1CCN(C2CCCCC2)CC1)Nc1nnc(C(F)(F)F)s1	13µM*	-5%	-21%	-21%
Cc1nn(-c2ccccc2)c(-n2cccc2)c1C(=O)NCCc1ccc(Cl)cc1	0%	3%	?	21µM*
Cc1ccc(NS(=O)(=O)c2ccc3c(c2)C(Cl)(Cl)C(=O)N3)cc1C	.	4%	.	.
C[C@@H](C(=O)NCc1cccc2ccccc12)[C@H]1C[C@]1(C)[C@H](NC(=O)OCc1ccccc1)c1ccccc1	.	-3%	.	.
O=C(NCCc1ccccc1)C(=O)NCC1CCCN1S(=O)(=O)c1ccccc1 (stereo not given)	2%	.	10µM*	13µM*
CC(C)[C@@H]1Cc2[nH][nH]c(=O)c2[C@H](C(C)C)O1	-1%	.	-24%	-16%
COc1ccc(-c2cc(C(=O)NCCc3ccc(OC)c(OC)c3)c3ccccc3n2)cc1	4%	0%[12.3 µM]	12µM*	18µM*
CCN(CC)S(=O)(=O)c1ccc(N2CCOCC2)c(NC(=O)c2cc(C)cc(C)c2)c1	-2%	6%	18µM*	7.3µM*
O=C(NCc1cccnc1)C1Cc2c(-c3ccc(Cl)cc3)ccnc2O1 (stereo not given)	-3%	.	8.2µM*	5.8µM*
CCCCNC(=O)c1cnc2c(-c3ccc(OCC)c(OCC)c3)c(C)nn2c1-c1ccccc1	2%	3%	-30%	?
COc1ccc(OC)c(C(=O)CN2C(=O)N(c3cc(C)cc(C)c3)S(=O)(=O)c3ccccc32)c1	5%	4%	-5%	-1%
CCn1cc(C(=O)N(C)c2ccc(C(C)C)cc2)c2cc(OC)c(OC)cc2c1=O	-4%	9%	18µM*	?
Cc1nc2ccccc2c(=O)n1-c1ccc(NC(=O)c2ccccc2[N+](=O)[O-])cc1	-2%	3%	23µM*	?
CCOCCCn1c(SCC(=O)NC(C)(C)C)nc2ccccc2c1=O	-5%	-2%	-24%	-12%
SMILES	ClpP mod	TDP1 inh	TDP1 cell noCPT	DT40 TDP1 CPT
O=c1c(CN2CCN(Cc3ccccc3F)C(CCO)C2)coc2ccccc12 (stereo not given)	1%	.	-5%	2%
COc1ccc(C2=NN(CC(=O)NCCc3ccccc3)C(=O)CC2)cc1	-2%	0%	-15%	-1%
CCCN1CCCc2cc(CN(CCCN3CCOCC3)C(=O)Nc3ccc(Cl)c(Cl)c3)ccc21	-6%	11%	7.3µM*	26µM*
Cc1csc(N/N=C/c2ccccn2)n1	.	9%	0.46µM*	0.58µM*
COc1ccc(Cc2noc(CN3CCN(Cc4csc(C)n4)CC3)n2)cc1OC	.	3%	-28%	-1%
c1cncc(CNc2ncncc2-c2ccc3c(c2)OCO3)c1	.	.	10µM*	6.5µM*
Cc1ccc(C)c(-c2nc3ccc(N)cc3[nH]2)c1	49%	7%	15µM*	23µM*
CCc1ccc(CNCc2ccc(OCC(O)CN(C)Cc3ccccc3)cc2)nc1 (stereo not given)	-5%	6%	23µM*	16µM*
CC1CCCCN1CC(O)COCCC12CC3CC(CC(C3)C1)C2 (stereo not given)	-2%	2%	18µM*	15µM*
COc1cc([N+](=O)[O-])ccc1NC(=O)NCCCN1CCCC1=O	1%	5%[56.1 µM]	9%	-14%
CC(=O)Nc1ccc(-c2csc(Nc3ccc(S(N)(=O)=O)cc3)n2)cc1	.	0%	-4%	9%
O=[N+]([O-])c1cc2c(c(CSc3nnnn3-c3ccc(O)cc3)c1)OCOC2	0%	8%	23µM*	21µM*
Cc1ccc(S(=O)(=O)N2CC3(O)CN(C(=O)OC(C)C)N(C(=O)OC(C)C)CC3(OC(=O)Nc3c(C)noc3C)C2)cc1 (stereo not given)	1%	.	?	?
CCCN(CCC)S(=O)(=O)c1ccc2c(c1)N(CC(=O)NC(C)c1ccccc1)C(=O)CS2 (stereo not given)	2%	3%	23µM*	?
O=c1[nH]c(/C=C/c2ccc(Cl)cc2Cl)c([N+](=O)[O-])c(=O)[nH]1	0%	.	-18%	-23%
CCCc1ccc(-c2cc(C(=O)NN3CCOCC3)c3ccccc3n2)cc1	?	2%	0.46µM*	?
CC1CCN(S(=O)(=O)c2nnc(NC(=O)c3cccc(Br)c3)s2)CC1	-9%	6%	?	?
NC(=O)c1c(N)[nH]c(C(=O)c2ccccc2)c1-c1ccccc1Br	-1%	.	18µM*	?
CN(c1cccc(Cl)c1)S(=O)(=O)c1cccc(C(=O)Nc2nc3ccccc3[nH]2)c1	-27%	8%	23µM*	21µM*
C=CCc1cccc(/C=N/NC(=O)CCC(=O)Nc2ccc(F)cc2)c1O	.	-2%	8.2µM*	9.2µM*
COC(=O)c1c(C)sc(-c2c(-c3cccc(OC)c3)[nH]c3c2c(=O)[nH]c(=O)n3C)c1O	-2%	2%	-26%	-3%
COc1ccc(-n2c(=O)c3ccccc3n(Cc3ccc(F)cc3Cl)c2=O)cc1OC	-2%	5%	-1%	-5%
